Compound activity (PubChem BioAssay)
Only some compounds are listed: those with a hit (about 2.4% of all), similar ones and a draw of the others.
D2 PAM-1 = HTS Assay for Positive Allosteric Modulators of the Human D2 Dopamine Receptor: Primary Screen for Potentiators. HEK293 T-REx D2, calcium flux, EC20 dopamine potentiation. hit rate 0.34% among 340,000. AID 485347, 2010. D(2) dopamine receptor (Homo sapiens), P14416. potentiation, % at 10 µM;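 active = potentiation over 3 SD above the plate norm, cut at about 30% in these data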; also: 0% is about no effect
Target sequence (P14416 whole entry, looked up): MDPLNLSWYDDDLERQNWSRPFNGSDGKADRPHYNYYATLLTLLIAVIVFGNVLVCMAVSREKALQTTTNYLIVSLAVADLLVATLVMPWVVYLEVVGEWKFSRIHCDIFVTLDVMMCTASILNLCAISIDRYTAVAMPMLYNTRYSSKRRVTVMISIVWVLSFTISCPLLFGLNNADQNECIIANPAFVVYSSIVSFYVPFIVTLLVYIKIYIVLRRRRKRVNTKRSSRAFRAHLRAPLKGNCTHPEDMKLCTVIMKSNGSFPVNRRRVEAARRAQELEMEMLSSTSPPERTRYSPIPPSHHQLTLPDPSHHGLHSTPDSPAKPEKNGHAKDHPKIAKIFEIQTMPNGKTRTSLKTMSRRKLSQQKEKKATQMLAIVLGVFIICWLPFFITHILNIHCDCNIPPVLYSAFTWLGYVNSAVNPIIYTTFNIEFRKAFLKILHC
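Potentiation of an EC20 dopamine calcium response measured kinetically over 180 s, after a preceding 180 s compound-only read flagging agonists. Cells: inducible Hek293 Trex D2 line, 4000/well, cultured overnight at 30 C before dye loading.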
D2 ag-1 = HTS Assay for Allosteric Agonists of the Human D2 Dopamine Receptor: Primary Screen for Agonists; D(2) dopamine receptor (Homo sapiens), P14416; HEK293 T-REx D2 cells, calcium flux agonist mode; activation, % at 2 µM; hit rate 0.53% among 340,000; AID 485358, 2010;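 active = activation over 3 SD above normal in the single-dose calcium agonist read, cut at about 30% in these data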; also: 0% is about no effect
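In this primary screen, compounds producing a positive calcium signal within 180 s of addition to tetracycline-induced, force-coupled HEK293 Trex D2 cells are flagged; cells are dye-loaded with a no-wash calcium kit beforehand.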
D2 PAM-2 = Beta-Arrestin HTS for Positive Allosteric Modulators of the Human D2 Dopamine Receptor: Potentiators | D(2) dopamine receptor (Homo sapiens), P14416 | DiscoveRx D2 beta-arrestin cells, luminescence, 90 min; 100% = 57 uM dopamine signal | potentiation, % (no concentration beside the values) | hit rate 0.23% among 360,000 | AID 624464, 2012; in the data active = potentiation above about 50%
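D2 cells co-treated with compound plus 50 nM dopamine (EC20) for 90 min at 37 deg C to detect potentiation. Beta-arrestin recruitment was read as enzyme-fragment luminescence after 1 h at ambient temperature. Full response was set by 57 uM dopamine.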
D2 antagonist = HTS Assay for Allosteric Antagonists of the Human D2 Dopamine Receptor: Primary Screen for Antagonists. D(2) dopamine receptor (Homo sapiens), P14416. HEK293 TREx D2 cells, calcium flux, dopamine EC80. inhibition, % at 10 µM. hit rate 2% among 340,000. AID 485344, 2010; in the data active = inhibition above about 30%; inactive = below that, where a call was filed; also: 0% is about no effect
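Calcium flux kinetic readout in an inducible HEK293 TREx D2 line plated overnight at 30 C. After 180 s compound exposure, an EC80 dopamine challenge follows with another 180 s kinetic read to detect antagonism.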
D2 ag-2 = Beta-Arrestin HTS for Positive Allosteric Modulators of the Human D2 Dopamine Receptor: Agonists. D(2) dopamine receptor (Homo sapiens), P14416. DiscoveRx PathHunter D2 beta-arrestin, luminescence, 90 min; 100% = 57 uM dopamine signal. activation, % (no concentration beside the values). hit rate 0.084% among 360,000. AID 624465, 2012; in the data active = activation above about 40%
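Agonist mode: compounds alone added to overnight-plated D2 PathHunter cells for 90 min at 37 C, with 57 uM final dopamine (EC100) defining full response. Beta-arrestin recruitment detected by chemiluminescent reagent, read after 1 h at ambient temperature.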
Active calls of the source: *; ? = inconclusive; . = no result given; ! = not active in a repeat.

SMILES	D2 PAM-1	D2 ag-1	D2 PAM-2	D2 antagonist	D2 ag-2
Cc1cc(C)n2nc(C(=O)Nc3c(C)nn(Cc4ccc(F)cc4)c3C)cc2n1	-2.2	0.9	-0.8	51.5*	11.9
COc1ccc(C(=O)NCCSCc2ccc(C)cc2)cc1	1.4	0.1	-2.6	4.2	-4.9
COc1cc(Cl)c(CN2CCCC(CO)(Cc3ccccc3F)C2)cc1OC (stereo unspecified)	1.4	1.2	-12.6	1.4	2.8
CC(=O)Nc1ccc(NC(=O)CCn2cnnn2)cc1	0.8	1.3	2.2	-23.4	1.3
COc1ccc(OC)c(C(=O)NC(CC(N)=O)c2ccc(N3CCN(c4ccccc4)CC3)c([N+](=O)[O-])c2)c1 (stereo unspecified)	6.7	-0.5	-12.8	-4.1	-5.9
O=C(c1ccccc1)N1CCCCC(Cl)C1=O (stereo unspecified)	-1.7	1.6	-8.6	31.1*	-1.5
CCN1CCN(c2nc(Nc3ccccc3F)nc(N)c2[N+](=O)[O-])CC1	-21.4	-0.3	-31.2	77.8*	-0.8
COC(=O)c1ccccc1NC(=O)Cn1c(=O)n(-c2ccc(C)cc2)c(=O)c2ccccc21	2.8	-0.1	.	.	.
COC(=O)CC1c2cc(OC)c(OC)cc2CCN1C(=O)Nc1ccc(C)cc1Cl (stereo unspecified)	1.0	17.7	.	.	.
COc1ccc(C2CC(=O)c3cc(-c4nc(-c5cccc([N+](=O)[O-])c5)cs4)c(=O)n(-c4ccccc4C)c3C2)cc1 (stereo unspecified)	3.1	0.2	.	.	.
COc1ccc(S(=O)(=O)N2CCC(N3CCCCC3)CC2)cc1	-5.1	0.3	-17.0	-11.4	-4.5
CC(NC(=O)c1cccs1)C(c1cccs1)N1CCN(Cc2ccccc2)CC1 (stereo unspecified)	1.0	-0.7	-29.6	-7.3	-0.6
CC1(C)C(c2cccs2)=[N+]([O-])C2(CCCCC/C2=N\O)N1O (stereo unspecified)	11.6	-0.9	?	5.5	5.3
N/C(=N\OC(=O)N1c2ccccc2Sc2ccccc21)c1ccccc1	2.2	-1.5	4.5	-1.7	4.9
CCOc1ccc(CN2CCCC(CO)(Cc3ccccc3F)C2)cc1 (stereo unspecified)	-35.1	0.4	-4.4	66.8*	-5.1
CCOc1ccc(C(=O)NCCn2cc(SCC(=O)NCCc3ccc(OC)c(OC)c3)c3ccccc32)cc1	3.5	0.3	.	.	.
CCCc1cc(=O)[nH]c(SCC(=O)NC(=O)NC2CCCC2)n1	-14.5	0.6	-14.5	32.1*	1.2
O=C(CCNS(=O)(=O)c1cccc2nonc12)NC1CCCCC1	-4.9	-0.2	-6.5	30.5*	-0.7
CCc1ccc(N(C(C)=O)C2C=CS(=O)(=O)C2)cc1 (stereo unspecified)	5.1	1.1	-5.3	37.2*	-1.9
COc1ccccc1CNC(=O)CCCn1c(=O)c2cccn2c2ccccc21	-2.2	-0.8	.	.	.
COC(=O)c1cc2oc(C)cc2n1CC(=O)Nc1ccc(C(C)C)cc1	-6.7	-0.3	.	.	.
Cc1ccc(CNC(=O)C2CCCN(c3nnc(-n4c(C)ccc4C)s3)C2)cc1 (stereo unspecified)	4.6	.	.	.	.
O=C(NCCS(=O)(=O)N1CCN(c2ccc(F)cc2)CC1)c1cccc(C(F)(F)F)c1	11.7	-0.2	.	.	.
CCN(CC)C(=O)C1CC(c2ccc(OC)cc2)=NO1 (stereo unspecified)	8.5	-0.6	-20.0	31.3*	-1.9
Cc1ccc(N2C(=O)CCSC23C(=O)N(Cc2ccc(F)cc2)c2ccccc23)cc1 (stereo unspecified)	6.1	-0.6	.	.	.
SMILES	D2 PAM-1	D2 ag-1	D2 PAM-2	D2 antagonist	D2 ag-2
COc1cc(NC(=O)C2CCN(S(=O)(=O)c3c(C)noc3/C=C/c3cccs3)CC2)cc(OC)c1	-6.8	0.6	.	.	.
Cc1ccc(OCC(=O)NCC(=O)OCc2cc(=O)n3nc(CC(C)C)sc3n2)cc1	-17.7	-1.6	.	.	.
CCOc1ccc(CN2CCC(n3nccc3NC(=O)c3ccccc3OC)CC2)cc1	-25.6	0.5	-38.9	38.2*	-4.9
CNC(=O)c1nn(-c2ccccc2)ccc1=O	-4.1	0.7	-0.5	-16.1	-1.8
CC1=Nc2ccc(C)cc2/C1=C/c1c(N)n2oc(C)cc2nc1=O	4.4	1.1	-3.3	60.6*!	-1.5
Cc1nn(Cc2ccccc2)c(C)c1NC(=O)c1ccc([N+](=O)[O-])cc1[N+](=O)[O-]	-10.7	-0.2	88.3*	-12.2	?
